Test results from PubChem BioAssay (NCATS).
Records with an inconclusive call do not appear. Values without a mark were called inactive. Activity calls are given as the source filed them. Calls follow the shape of the dose curve; as a rule, active = well fitted activation curve with a large enough effect; inconclusive = small, poorly fitted or top-dose-only effect; inactive = no such curve, though single readings can be large or run the other way.

What follows are molecules tested against Cellular tumor antigen p53 (Homo sapiens) (UniProt P04637) (assay: Primary qHTS for small molecule compounds that upregulate eGFP-tagged delta133p53alpha (in N-terminal) cells. (AID 2060322; also: nearly all actives have a fitted effect of over 75% in size;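 as to activation: series mostly up to about 56 µM; 0% = DMSO vehicle and 100% = reference activator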)). Conditions: NCI-H358 eGFP-delta133p53alpha fluorescence, 24 h; activation: hits give high values.
Cellular tumor antigen p53 (Homo sapiens), sequence (P04637 whole entry, looked up): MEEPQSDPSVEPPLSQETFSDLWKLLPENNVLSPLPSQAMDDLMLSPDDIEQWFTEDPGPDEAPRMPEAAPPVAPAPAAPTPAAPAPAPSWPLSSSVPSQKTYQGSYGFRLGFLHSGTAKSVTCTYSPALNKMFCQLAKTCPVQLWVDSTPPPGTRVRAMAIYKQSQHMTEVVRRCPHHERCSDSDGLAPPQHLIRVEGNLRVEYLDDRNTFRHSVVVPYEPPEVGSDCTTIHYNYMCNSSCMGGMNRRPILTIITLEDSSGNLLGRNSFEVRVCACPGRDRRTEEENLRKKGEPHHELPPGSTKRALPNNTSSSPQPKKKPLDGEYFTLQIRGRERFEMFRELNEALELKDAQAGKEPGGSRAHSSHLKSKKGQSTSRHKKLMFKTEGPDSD
In short: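 NCI-H358 cells pre-induced 24 h with 10 ng/ml doxycycline to express N-terminal eGFP-delta133p53alpha, then dosed 24 h at 37C without doxycycline; fixed, Hoechst-stained, GFP intensity by laser scanning cytometry, normalized to DMSO (0%) and 57.5 uM 5-azacytidine (100%).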
Potency is read from the fitted curve at half-maximal effect.

Row | Compound | Potency | activation [%]
1 | CCOC(=O)c1c(N)sc2c1CCN(Cc1ccccc1)C2 | 15.5 µM (active) | 
2 | C=CS(=O)(=O)N1CCCN(c2cc(NCCC(=O)O)nc(-c3ccccn3)n2)CC1 |  | -4.47
3 | COc1ccc(C=CC(=O)Nc2ccccc2C(=O)O)cc1OC |  | 5.12
4 | CO[C@H]1C=CO[C@@]2(C)Oc3c(C)c(O)c4c(O)c(c(C=NN5CCN(C)CC5)c(O)c4c3C2=O)NC(=O)C(C)=CC=C[C@H](C)[C@H](O)[C@@H](C)[C@@H](O)[C@@H](C)[C@H](OC(C)=O)[C@H]1C |  | 3.33
5 | Cc1cc2c(OCC(CNC(C)(C)C)OC(=O)c3ccccc3)cccc2[nH]1 (stereo unspecified) |  | 9.6
6 | N[C@H]1C(O)O[C@H](CO)[C@@H](O)[C@@H]1O (stereo partly specified) |  | -0.837
7 | COc1c(N2C[C@@H]3CCCN[C@@H]3C2)c(F)cc2c(=O)c(C(=O)O)cn(C3CC3)c12 |  | 4.18
8 | CN[C@@H]1[C@@H](O)[C@@H](O[C@@H]2[C@@H](O)[C@H](O[C@H]3O[C@H](CN)[C@@H](O)[C@H](O)[C@@H]3O)[C@@H](N)C[C@@H]2NC(=O)[C@@H](O)CN)OC[C@]1(C)O |  | -2.48
9 | O=C(O)CCc1nc2ccccc2[nH]1 |  | 0.565
10 | CC(C)(Oc1ccc(Cl)cc1)C(=O)O |  | -18.4
11 | O=C(CS(=O)Cc1ccco1)NCC=CCOc1cc(CN2CCCCC2)ccn1 (stereo unspecified) |  | 38.6
12 | CN1C(=O)c2ccccc2C1=O |  | 7.53
13 | CC(C)OC(=O)CCCC=CC[C@@H]1[C@H](C=C[C@@H](O)COc2cccc(C(F)(F)F)c2)[C@H](O)C[C@@H]1O |  | -7.59
14 | CCCC(O)C(CC)CO (stereo unspecified) |  | 6.21
15 | CC1(C)O[C@H]2C[C@@H]3[C@H]4CCC5=CC(=O)C=C[C@]5(C)[C@@]4(F)[C@@H](O)C[C@]3(C)[C@]2(C(=O)CO)O1 |  | 8.11
16 | C[C@@H](O[C@H]1OCCN(Cc2n[nH]c(=O)[nH]2)[C@H]1c1ccc(F)cc1)c1cc(C(F)(F)F)cc(C(F)(F)F)c1 |  | 7.53

Row | Compound | Potency | activation [%]
17 | Cn1cc(C=C2C(=O)Nc3cccnc32)c2ccccc21 | 24.3 µM (active) | 
18 | CC(=O)[C@@]1(O)CC[C@H]2[C@@H]3C[C@H](C)C4=CC(=O)CC[C@]4(C)[C@H]3CC[C@@]21C |  | -5.86
19 | C[C@]12CCC(=O)C=C1CC[C@@H]1[C@@H]2[C@@H](O)C[C@@]2(C)[C@H]1CC[C@]2(O)C(=O)COC(=O)CCC(=O)O |  | 1.69
20 | CCOC(=O)Nc1ccc2c(c1)N(C(=O)CCN1CCOCC1)c1ccccc1S2 |  | 4.18
21 | CS[C@H]1SC[C@@H]2C(=O)N(C)[C@H](C(C)C)C(=O)OC[C@H](NC(=O)c3cnc4ccccc4n3)C(=O)N[C@H](C)C(=O)N(C)[C@@H]1C(=O)N(C)[C@H](C(C)C)C(=O)OC[C@H](NC(=O)c1cnc3ccccc3n1)C(=O)N[C@H](C)C(=O)N2C | 0.0343 µM (active) | 
22 | CC(C)C[C@@H](N)C(=O)O |  | -14.2
23 | CC[C@]12CCCN3CCc4c(n(c5ccccc45)[C@@](O)(C(=O)OC)C1)[C@@H]32 |  | 5.02
24 | O=C(CCCN1CCC(O)(c2ccc(Br)cc2)CC1)c1ccc(F)cc1 |  | 3.35
25 | CCC(=O)Oc1ccc2c(c1)CC[C@@H]1[C@@H]2CC[C@@]2(C)[C@H]1C[C@@H](OC(=O)CC)[C@@H]2OC(=O)CC |  | -8.47
26 | CC(COc1ccccc1)NN (stereo unspecified) |  | 6.69
27 | CN(C)CCn1nnnc1SCC1=C(C(=O)O)N2C(=O)[C@@H](NC(=O)Cc3csc(N)n3)[C@H]2SC1 |  | -0.565
28 | CC(C)C[C@H](NC(=O)CNC(=O)[C@H](Cc1ccc(O)cc1)NC(=O)[C@H](CO)NC(=O)[C@H](Cc1c[nH]c2ccccc12)NC(=O)[C@H](Cc1cnc[nH]1)NC(=O)[C@@H]1CCC(=O)N1)C(=O)N[C@@H](CCCN=C(N)N)C(=O)N1CCC[C@H]1C(=O)NCC(N)=O (stereo in doubt) |  | -1.69
29 | COc1cc2c(cc1OC)C(=O)CC2 |  | -2.82
30 | Nc1cccc2c(N)cccc12 | 28.2 µM (active) | 
31 | C[C@H]1C[C@H]2[C@@H]3CCC4=CC(=O)C=C[C@]4(C)[C@@]3(Cl)[C@@H](O)C[C@]2(C)[C@@]1(O)C(=O)CO |  | -4.18
